Rows were chosen to be rich in hits. Some 12% of all compounds tested hit in one or more screens of this group.
ROMK mod: human ROMK K+ channel modulation, primary screen; P48048; Tet-inducible ROMK, thallium flux fluorescence; actives lie on both sides; B-score at 10 µM; 130,000 compounds, 2% hits; AID 1918;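 active means signal ratio slope over the read window, or its plate-corrected B-score, at least 3 SD from the plate mean, either direction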;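 further: B-score of the F/F0 ratio slope over 7 to 12 s after thallium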
Ins promoter up: MIN6 insulin promoter up-regulation; 190,000 compounds, 0.3% hits; z-score at 5 µM; MIN6 insulin promoter-GFP reporter, high-content imaging; hits give high values;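 active means z-score above 3 at 5 µM with at least 500 cells counted in the well; inconclusive means wells under 500 cells, flagged as cytotoxic or low count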
Lmaj promast: inhibitors of Leishmania major promastigote growth; Leishmania major promastigotes, resazurin fluorescence viability; inhibition, % at 10 µM; 200,000 compounds, 9% hits; AID 1063; in the data active means inhibition above about 50%;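 further: promastigotes grown with compound for 44 hours at 28 °C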
WT yeast gro inh: growth inhibition of WT yeast, mitochondrial fusion screen | mitochondrial fusion phenotypic screen, WT strain | inhibition, % at 10 µM | 190,000 compounds, 2.1% hits; in the data active means inhibition above about 58%; tested in S. cerevisiae
Insulin prom inh: TRM-6 insulin promoter activity inhibition; TRM-6 cells (human fetal islet line), insulin promoter-eGFP reporter, imaging; reporter expression induced with tamoxifen; inhibition, % at 2 µM; 130,000 compounds, 0.9% hits;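 active means inhibition above the mean plus 3 SD, with well images judged a real hit on visual review, cut at about 60% in these data, passing the limit was not always enough; inconclusive means inhibition over the cutoff but images rejected on review; inactive means inhibition not above the cutoff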
KCC2 mod: modulators of human KCC2 chloride dependent transport; B-score of Tl+ flux slope (higher = more flux/activation; lower = inhibition) at 10 µM; Q9H2X9; 190,000 compounds, 2.2% hits; AID 1456; KCC2 cells, thallium flux FluoZin-2 fluorescence;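 active means thallium flux slope and its plate-corrected score both differing from the plate sample mean at a set confidence after two filtering rounds, in either direction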;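 further: slope of fluorescence scaled to starting intensity during 10 to 20 s after thallium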
Target sequence (Q9H2X9 whole entry, looked up): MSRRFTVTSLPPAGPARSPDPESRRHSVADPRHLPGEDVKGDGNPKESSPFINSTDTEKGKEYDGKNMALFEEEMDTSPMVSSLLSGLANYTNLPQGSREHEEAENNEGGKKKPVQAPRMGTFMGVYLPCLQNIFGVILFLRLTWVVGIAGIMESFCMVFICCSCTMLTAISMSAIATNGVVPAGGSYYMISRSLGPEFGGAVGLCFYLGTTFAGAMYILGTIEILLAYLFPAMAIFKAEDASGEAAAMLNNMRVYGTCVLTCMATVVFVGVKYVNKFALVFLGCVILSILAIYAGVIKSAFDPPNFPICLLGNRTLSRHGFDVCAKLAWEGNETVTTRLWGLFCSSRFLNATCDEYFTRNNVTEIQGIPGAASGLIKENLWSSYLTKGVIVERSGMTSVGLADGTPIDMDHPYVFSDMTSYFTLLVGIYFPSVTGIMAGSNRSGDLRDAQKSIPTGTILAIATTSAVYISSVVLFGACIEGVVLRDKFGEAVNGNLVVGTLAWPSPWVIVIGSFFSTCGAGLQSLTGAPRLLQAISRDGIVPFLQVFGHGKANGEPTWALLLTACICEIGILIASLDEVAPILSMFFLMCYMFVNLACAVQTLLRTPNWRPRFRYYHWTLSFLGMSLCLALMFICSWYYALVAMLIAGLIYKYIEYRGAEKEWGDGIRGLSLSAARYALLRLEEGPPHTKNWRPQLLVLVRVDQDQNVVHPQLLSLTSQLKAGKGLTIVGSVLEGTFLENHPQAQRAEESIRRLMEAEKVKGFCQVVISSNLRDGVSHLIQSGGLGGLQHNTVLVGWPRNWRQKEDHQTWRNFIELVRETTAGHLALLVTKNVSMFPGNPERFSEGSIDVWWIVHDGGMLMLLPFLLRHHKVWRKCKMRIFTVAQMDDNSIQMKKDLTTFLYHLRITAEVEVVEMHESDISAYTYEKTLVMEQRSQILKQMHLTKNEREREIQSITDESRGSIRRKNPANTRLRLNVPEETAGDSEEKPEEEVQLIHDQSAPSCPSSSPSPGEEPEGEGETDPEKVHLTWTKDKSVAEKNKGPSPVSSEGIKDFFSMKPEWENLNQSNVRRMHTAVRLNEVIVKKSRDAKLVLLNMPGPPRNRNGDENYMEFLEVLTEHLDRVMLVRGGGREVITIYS
KCC2 secondary: KCC2 (human) modulation, secondary assay | shares compounds with KCC2 mod | HEK293-KCC2, thallium flux, FluoZin2 fluorescence; hits give high values | normalised thallium flux (F/F0 slope) at 10 µM | 3,700 compounds, 15% hits | AID 1713;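 active means thallium flux slope above the same plate's solvent-only control mean plus 3 SD; inconclusive means the two replicate wells disagree; inactive means no significant difference from solvent-only control wells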
KCC2 bumet counter: bumetanide-insensitive thallium flux in KCC2 cells with ouabain, counter-screen; shares compounds with KCC2 mod; normalized thallium flux at 10 µM; AID 1714; 3,700 compounds, 49% hits; HEK293-KCC2 + bumetanide/ouabain, thallium flux FluoZin2; hits give high values;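 active means thallium entry rate above the same plate's blocked-transporter control wells by more than 3 SD; inconclusive means the two repeat wells disagree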;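 further: raw slope of fluorescence over initial fluorescence between 10 and 20 s after thallium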
KCC2 sec2: confirmation of human KCC2 transport modulators; shares compounds with KCC2 mod; HEK293-KCC2, thallium flux FluoZin2 fluorescence; actives lie on both sides; F/F0 rise rate, 10–20 s post-thallium; normalized thallium flux at 10 µM; 3,700 compounds, 23% hits;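 active means thallium flux slope more than 3 SD above or below the plate's solvent-only control mean, mostly below; inconclusive means the two repeat wells disagreed; inactive means no significant shift from solvent-only controls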;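 further: raw slope with 0.1% DMSO as baseline and bumetanide as block control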
HEK293 Tl flux: acts in parental HEK cells, KCC2 counter-screen; HEK293 parental cells, thallium flux FluoZin2, ouabain; baseline-ratio fluorescence slope, 10–20 s after thallium; 3,700 compounds, 46% hits; AID 1716; thallium flux rate (normalised fluorescence) at 10 µM; shares compounds with KCC2 mod;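 active means thallium flux rate significantly above the same plate's solvent-only control wells, beyond their mean plus 3 SD; inconclusive means the two replicate wells gave conflicting results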
KCC2 retest ouab: modulates human KCC2 on retest with ouabain; shares compounds with KCC2 mod; HEK293-KCC2, thallium flux FluoZin2 fluorescence; bidirectional: low = inhibitor, high = activator; raw Tl+ flux slope (below DMSO = inhibition, above = activation) at 10 µM; 3,700 compounds, 48% hits;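 active means thallium flux slope beyond 3 SD from same-plate DMSO control mean in most replicates, usually higher, sometimes lower; inconclusive means repeat tests gave conflicting results; inactive means no significant difference from controls in most replicates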;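 further: slope of initial-normalized fluorescence between seconds 10 and 20 after thallium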
HEK293 Tl flux2: parental HEK flux effect, counter-screen 2. thallium flux slope at 10 µM. HEK293 parental, thallium flux FluoZin-2 fluorescence slope. shares compounds with KCC2 mod. 3,700 compounds, 33% hits;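 active means thallium flux slope above the same plate's solvent-control mean plus 3 SD in both duplicate wells; inconclusive means duplicate wells that disagreed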;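 further: run without ouabain in cells lacking the KCC2 cotransporter; slope of fluorescence scaled to its starting value between 10 and 20 s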
An asterisk follows results filed as active; ? = inconclusive; / = not tested or not shown.

SMILES | ROMK mod | Ins promoter up | Lmaj promast | WT yeast gro inh | Insulin prom inh | KCC2 mod | KCC2 secondary | KCC2 bumet counter | KCC2 sec2 | HEK293 Tl flux | KCC2 retest ouab | HEK293 Tl flux2
CCN(C(=S)NC(=O)CCc1ccccc1)c1ccccc1 | 0.99 | -0.23 | 1 | 12 | 14 | 4.7* | ? | 0.051* | 0.034 | 0.017* | 0.042* | 0.013*
Cc1nc2c(cnn2-c2ccccc2Cl)c(=O)n1-c1ccc(N2CCC(C)CC2)cc1 | 0.44 | 2 | 35 | 45 | / | / | 0.0092 | 0.0069 | 0.033 | 0.0079 | 0.02 | 0.011
COc1cc(CNCCO)ccc1OC1CCCC1 | 0.57 | -0.1 | 36 | 13 | 47 | / | / | / | / | / | / | /
CC(=O)NC1(c2ccccc2)CCN(CC(=O)N2CCC(C)CC2)CC1 | 0.055 | -0.17 | -3 | -11 | / | -0.067 | / | / | / | / | / | /
CCn1c(SCC(=O)Nc2cccnc2Cl)nnc1-c1ccccc1 | -0.61 | 0.27 | -5 | 5 | 11 | -1.2 | / | / | / | / | / | /
CCOC(=O)C1CCN(C(=O)c2cccc(NS(=O)(=O)c3ccc(F)c(F)c3)c2)CC1 | 0.9 | -0.09 | -5 | -4 | / | -0.015 | / | / | / | / | / | /
O=c1c(Cl)c(N2CCN(c3ccccc3)CC2)cnn1C12CC3CC(CC(C3)C1)C2 | 0.17 | 0.33 | 4 | 5 | -19 | 0.023 | / | / | / | / | / | /
O=C(NC(=S)Nc1ccc(N2CCOCC2)cc1)c1cccs1 | 0.6 | 0.38 | -7 | -2 | / | 3.1* | 0.0097 | 0.033* | 0.032 | ? | 0.023 | 0.011
CCOC(CNC(=O)CCc1c(C)nc2ncnn2c1C)OCC | / | 0.34 | -1 | -10 | 36 | 0.3 | / | / | / | / | / | /
CCCCNC(=O)CNC(=O)c1cccs1 | / | 0.34 | -6 | -2 | -43 | -0.5 | / | / | / | / | / | /
O=C(CC1C(=O)N(c2ccccc2)C(=O)N1C1CCCCC1)Nc1ccccc1 (stereo not given) | / | 0.27 | 4 | -7 | -21 | -0.005 | / | / | / | / | / | /
CCNC(=S)NN=C1c2ccccc2-c2ccccc21 | 0.87 | -1 | 10 | 15 | / | 34* | 0.018* | 0.051* | 0.033 | 0.067* | 0.047* | 0.016*
COC(=O)C1CCN(Cc2cn(-c3ccccc3)nc2-c2ccc3c(c2)OCO3)CC1 | -0.79 | 0.23 | 14 | 23 | / | -5.8* | 0.0099 | 0.0058 | 0.033 | 0.008 | 0.022 | 0.01
C=CCN(CC=C)C(=S)NC(=O)/C=C/c1ccccc1 | 0.028 | 0.08 | -4 | 23 | -23 | 8.9* | 0.0055 | 0.023* | 0.036 | 0.02* | 0.029* | 0.02*
COc1cc(OC)cc(-c2nnc(SCC(=O)N3CCCCC3)o2)c1 | / | -0.34 | -2 | -1 | -70 | -0.56 | / | / | / | / | / | /
Cc1nc(-c2ccc(S(=O)(=O)Oc3ccccc3Cl)s2)cs1 | / | -0.24 | / | / | / | / | / | / | / | / | / | /
CCOC(=O)/C(C)=N/NC(=O)c1cccc([N+](=O)[O-])c1 | / | 0.17 | 0 | -11 | -29 | 32* | 0.0072 | 0.026* | 0.04* | 0.027* | 0.034* | 0.022*
O=C(CSc1ccc(Cl)cc1)N1CCCC1 | 2 | -0.1 | 2 | -12 | / | 0.57 | / | / | / | / | / | /
O=S1(=O)C=C(SCc2cccc(Cl)c2)Nc2ccccc21 | / | / | -1 | -10 | -41 | -3.4* | ? | 0.0054 | 0.03 | 0.0072 | 0.016* | 0.01
Cn1c(C(=O)OC(C(=O)NC2CCCC2)c2ccncc2)cc2sccc21 (stereo not given) | / | -0.5 | 11 | 0 | -9 | -5.2* | 0.0068 | ? | 0.025* | 0.0074 | ? | 0.01
CS(=O)(=O)N1CCC(C(=O)NCCc2ccccc2)CC1 | -0.17 | 0.05 | -5 | -12 | 20 | -0.26 | / | / | / | / | / | /
O=C(CN1CCN(c2ccccc2F)CC1)c1c[nH]c2ccc(F)cc12 | -0.24 | -0.28 | -1 | -2 | -14 | -4* | 0.0073 | 0.011* | 0.031 | ? | 0.018* | 0.01
CCC1CCCCN1S(=O)(=O)c1ccc(C(=O)Nc2nnc(-c3ccccc3Cl)o2)cc1 (stereo not given) | / | -0.87 | 99* | -6 | 32 | 19* | 0.015* | 0.071* | 0.031 | 0.034* | 0.042* | ?
Cn1c(SCC(=O)Nc2ccccc2)nnc1C(F)(F)F | 0.051 | -0.1 | -9 | 3 | -43 | 1.1 | / | / | / | / | / | /
CCOC(=O)N1CCN(C(=O)c2ccc3c(=O)n(Cc4ccc(Cl)cc4)c(=S)[nH]c3c2)CC1 | 1.9 | -1 | 2 | -2 | -21 | / | 0.0063 | 0.015* | 0.032 | 0.013* | ? | 0.016*
SMILES | ROMK mod | Ins promoter up | Lmaj promast | WT yeast gro inh | Insulin prom inh | KCC2 mod | KCC2 secondary | KCC2 bumet counter | KCC2 sec2 | HEK293 Tl flux | KCC2 retest ouab | HEK293 Tl flux2
Cc1ccc(CCNC(=O)Cn2cccc2)cc1 | -0.63 | 0.57 | -3 | -3 | -44 | / | 0.012 | 0.0064 | 0.031 | 0.0078 | 0.023 | 0.01
Brc1ccc(CSc2nnc(-c3cnccn3)n2Cc2ccco2)cc1 | 0.62 | -0.04 | 9 | 3 | / | -4.3* | 0.015 | 0.0033 | 0.027 | 0.005* | 0.013* | 0.0093
O=C(CN1C(=O)NC2(CCCCCC2)C1=O)c1ccc2c(c1)OCCO2 | 1 | / | 2 | 17 | -14 | / | 0.0099 | 0.014* | 0.034 | ? | 0.022 | 0.011
Cc1ccc(Cc2cnc(N3C(=N)SC(C)C3=O)s2)cc1 (stereo not given) | 0.39 | 1.1 | 5 | 70 | / | 11* | 0.012 | 0.03* | 0.035 | 0.018* | 0.03* | 0.011
Cc1[nH][nH]c(=O)c1C(c1ccc(-c2ccc(Cl)c(Cl)c2)o1)c1c(C)[nH][nH]c1=O | -2.1 | 0.44 | 100* | -15 | 17 | -3.9* | 0.0069 | 0.0047 | 0.022* | 0.0074 | 0.015* | 0.0093
CCOC(=O)c1[nH]c2ccc(OC)cc2c1NC(=S)N1CCN(c2cccc(C)c2C)CC1 | / | -0.15 | 39 | 20 | 23 | -0.25 | / | / | / | / | / | /
Cc1ccc(-c2cc3nc(C)cc(C)n3n2)cc1 | 0.38 | -0.05 | -5 | -15 | / | -0.31 | / | / | / | / | / | /
O=C(Nc1ccc(Br)cc1F)c1sccc1-n1cccc1 | -1.2 | 0.88 | -1 | -15 | -25 | -1.2 | 0.0078 | 0.0048 | 0.033 | 0.0082 | 0.02 | 0.011
CCOc1cccc(C(=O)NC(=S)Nc2ccc3c(c2)OCCO3)c1 | 0.063 | 1.3 | 29 | 30 | -14 | 7.4* | 0.018 | 0.012* | 0.032 | 0.012* | 0.019 | 0.014*
Cc1nc(SCC(=O)Nc2c(C)nn(C)c2C)c2cnn(-c3ccccc3)c2n1 | / | -0.41 | -4 | -7 | -23 | -6.8* | 0.0069 | 0.0064 | 0.027 | 0.0064 | 0.02 | 0.0093
